From PubChem BioAssay (NCATS)
Results filed as inconclusive are left out. Activity calls are given as the source filed them. Calls come from the whole dose curve; as a rule, active = well fitted inhibition curve with a large enough effect; inconclusive = small, poorly fitted or top-dose-only effect; inactive = flat fitted curve, though single readings scatter.

Key:
[1] = tested on: CRL-7250; test: Cytotoxic Profiling of Annotated Libraries Using Quantitative High-Throughput Screening (AID 1296008); conditions: Five cell lines viability, CellTiter-Glo ATP luminescence, 48-72 h; max response: stronger effect = lower value; for max response: % is set by controls: 0 for no effect and ±100 for the full control effect
Outline: (§1)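 Cytotoxicity was measured as CellTiter-Glo ATP luminescence, read after 10 min at room temperature. Compound treatment of the cells lasted 48 or 72 hr at 37 degrees Celsius in a qHTS format.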

[2] = tested on: HEK293; test: as above; conditions: Five cell lines viability, CellTiter-Glo ATP luminescence, 48-72 h; max response: stronger effect = lower value
Outline: as §1

[3] = tested on: HaCat; test: as above; conditions: Five cell lines viability, CellTiter-Glo ATP luminescence, 48-72 h; max response: stronger effect = lower value
Outline: as §1

[4] = tested on: KB-3-1; test: as above; conditions: Five cell lines viability, CellTiter-Glo ATP luminescence, 48-72 h; max response: stronger effect = lower value
Outline: as §1

[5] = tested on: NIH3T3; test: as above; conditions: Five cell lines viability, CellTiter-Glo ATP luminescence, 48-72 h; max response: stronger effect = lower value
Outline: as §1

[6] = tested on: HEK293T; test: qHTS assay to identify novel small-molecules to repurpose for Merkel cell carcinoma treatment (AID 1296009); conditions: MCC and control cell lines, CellTiter-Glo viability, 72 h; series mostly up to 44.8 µM
Outline: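 After compound transfer in DMSO, plates were kept 72 hr at 37 degree celsius. Luminescent ATP signal from CellTiter-Glo served as viability measure, normalized against DMSO and no-cell controls.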
Note: nearly all actives have a fitted effect of over 60% in size.

C=C(C)[C@@H](C)[C@H]1O[C@]23C[C@]4(CO2)C(CCC2[C@@]5(C)CC[C@H](O[C@@H]6OC[C@H](O)[C@H](O[C@@H]7O[C@H](CO)[C@@H](O)[C@H](O)[C@H]7O)[C@H]6O[C@@H]6O[C@@H](CO)[C@H](O)[C@H]6O)C(C)(C)C5CC[C@]24C)C3[C@@](C)(O)[C@@H]1OC(C)=O (some centres not stated)
inactive: outcome [1] | outcome [2] | max response [3] -4.68% | max response [4] -3.84% | outcome [5] | outcome [6] inactive [at 9.27 µM]

COCC(=O)N1CCc2cc(-c3csc(NC(=O)c4cc(OC)cc(OC)c4)n3)ccc21
inactive: outcome [1] | outcome [2] | max response [3] -4% | outcome [4] | outcome [5] | Potency [6]

CC(=O)O[C@H]1[C@H](Oc2ccccc2COC(=O)C2(O)C=CCCC2=O)O[C@H](CO)[C@@H](O)[C@@H]1O (some centres not stated)
inactive: max response [1] 3.12% | outcome [2] | max response [3] 3.69% | max response [4] 6.43% | max response [5] 0.519% | Potency [6]

COc1cc(C(=O)OC[C@H]2O[C@H](O[C@@]3(CO)O[C@@H](CO)[C@H](O)[C@H]3O)[C@H](O)[C@@H](O)[C@@H]2O)ccc1O
inactive: max response [1] -10.5% | outcome [2] | max response [3] 2.76% | max response [4] 4.87% | max response [5] 0.778% | Potency [6]

CC1=CC(=O)CC(C)(CO[C@@H]2O[C@H](CO)[C@@H](O)[C@H](O)[C@H]2O)C1(O)/C=C/C(C)=C/C(=O)O (some centres not stated)
inactive: outcome [1] | outcome [2] | max response [3] -0.434% | outcome [4] | outcome [5] | Potency [6]

CC(C)CC1(C(=O)OCc2ccc(O[C@@H]3O[C@H](CO)[C@@H](O)[C@H](O)[C@H]3O)cc2)CC(=O)OC(C(=O)O)CC(=O)OCC2OC(O1)C(OC(=O)/C=C/c1ccc(O)cc1)C(O)C2O (some centres not stated)
inactive: max response [1] 2.72% | outcome [2] | max response [3] -1.08% | max response [4] 8.15% | outcome [5] | outcome [6] inactive [at 9.27 µM]

COC(=O)[C@@]1(C)CC[C@]2(C(=O)O[C@@H]3O[C@H](CO)[C@@H](O)[C@H](O)[C@H]3O)CC[C@]3(C)C(=CCC4[C@@]5(C)CC[C@H](O[C@@H]6O[C@H](C(=O)O)[C@@H](O)[C@H](O)[C@H]6O)C(C)(C)C5CC[C@]43C)[C@@H]2C1 (some centres not stated)
inactive: max response [1] -18.2% | outcome [2] | max response [3] -2.02% | max response [4] -0.321% | max response [5] 2.66% | outcome [6] inactive [at 9.27 µM]

COc1c2c(c(C)c3c1C(=O)OC3)O[C@@]1(C)C[C@@H](O)[C@]34O[C@](OC)(CC[C@]3(C)[C@H]1C2)OC4(C)C
inactive: outcome [1] | outcome [2] | max response [3] -1.6% | outcome [4] | max response [5] 2.2% | Potency [6]

CC1NC(=O)C(Cc2c[nH]c3ccccc23)NC1=O (configuration not stated)
inactive: max response [1] 2.89% | outcome [2] | max response [3] 2.4% | max response [4] 6.79% | max response [5] 2.54% | Potency [6]

COCCN(C)Cc1ccc2nc3sc(C(=O)N(C)C4CCCCC4)cn3c2c1
inactive: outcome [1] | outcome [2] | max response [3] -3.7% | outcome [4] | max response [5] -0.706% | Potency [6]

CC(C)C(=O)c1cn(CC(=O)COc2ccc(Oc3ccccc3)cc2)c2ccc(C(=O)O)cc12
inactive: max response [1] 3.02% | outcome [2] | max response [3] -4.02% | max response [4] -0.497% | max response [5] -1.24% | Potency [6]

O=c1c2ccccc2nc2n1CCC2O (configuration not stated)
inactive: outcome [1] | outcome [2] | max response [3] 4.07% | outcome [4] | max response [5] 2.87% | Potency [6]

CC(C)=CCC[C@](C)(O[C@@H]1O[C@H](CO[C@@H]2OC[C@@H](O)[C@H](O)[C@H]2O)[C@@H](O)[C@H](O)[C@H]1O)[C@H]1CC[C@]2(C)[C@@H]1[C@H](O)C[C@@H]1[C@@]3(C)CC[C@H](O[C@@H]4O[C@H](CO)[C@@H](O)[C@H](O)[C@H]4O[C@@H]4O[C@H](CO)[C@@H](O)[C@H](O)[C@H]4O)C(C)(C)[C@@H]3CC[C@]12C
inactive: outcome [1] | outcome [2] | max response [3] -10.6% | outcome [4] | outcome [5] | Potency [6]

COC1=CC(=O)C[C@@H](C)[C@]12Oc1cc(OC)cc(OC)c1C2=O
inactive: max response [1] -2.71% | outcome [2] | max response [3] -2.69% | max response [4] 5.37% | outcome [5] | Potency [6]

COc1ccc([C@@H]2N[C@H](C(=O)O)Cc3c2[nH]c2ccccc32)cc1CN1CCN(c2ccccc2F)CC1
inactive: max response [1] -3.7% | outcome [2] | max response [3] 1.36% | max response [4] -4.47% | outcome [5] | Potency [6]

C[C@H]1[C@H](C)CC[C@]2(C(=O)O)CC[C@]3(C(=O)O)C(=CCC4[C@@]5(C)CC[C@H](O[C@@H]6O[C@H](C)[C@@H](O)[C@H](O)[C@H]6O)C(C)(C)C5CC[C@]43C)[C@H]12 (some centres not stated)
inactive: max response [1] -5.62% | outcome [2] | max response [3] 2.99% | max response [4] 1.93% | outcome [5] | Potency [6]

C=CC(C)(O)CC/C=C(\C)C(=O)OCC1OC(OC2CCC3(C)C(CCC4(C)C3CC=C3C5CC(C)(C)C(O)CC5(C(=O)O)CCC34C)C2(C)C)C(O)C(OC2OC(CO)C(O)C(OC3OC(CO)C(O)C(OC4OC(COC5OC(CO)C(O)C(O)C5O)C(O)C(O)C4O)C3O)C2O)C1O (configuration not stated)
inactive: max response [1] -1.92% | outcome [2] | max response [3] 2.14% | outcome [4] | outcome [5] | outcome [6] inactive [at 9.27 µM]
